Screening data (PubChem BioAssay)
CYP2C19 act – cytochrome P450 2C19 (human) activation; recombinant CYP2C19, luciferin-H EGE luminescence; hits give high values; 0 = fully inhibited enzyme, 1 = untreated enzyme; AID 1025; activation factor at 5 µM; P33261; 96,000 tested, under 10 active;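 active = activation factor of at least 2 at 5 µM in the primary screen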;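 also: 0 = wells with 2.5 mM tranylcypromine and 1 = vehicle-only wells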
CYP2C19 inhib – human CYP2C19 inhibition; P33261; inhibition, % at 5 µM; CYP2C19 Supersomes, luciferin-H EGE luminescence, 30 min; AID 778; 21% of 96,000 active;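 active = CYP2C19 inhibition above a set limit at 5 µM in the primary screen, cut at about 50% in these data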;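 also: plate controls were negative control wells for no effect and 2.5 mM tranylcypromine positive control for full effect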
CYP2C9 inhib – blocks human cytochrome P450 2C9; P11712; 20% of 96,000 active; CYP2C9 Supersomes, luciferin-H conversion, luminescence; inhibition, % at 5 µM;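 active = blocking of liver enzyme CYP2C9 beyond about 50% at 5 µM, limit read from the data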
Cav3 T inh – inhibitors of human Cav3.2 T-type calcium channel. B-score at 10 µM. AID 449739. O95180. 4% of 100,000 active. Cav3.2-expressing cells, Fluo-4 calcium fluorescence FDSS; hits give low values;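 active = single-dose well whose peak fluorescence ratio is a statistical outlier from its plate by either plate-standardised score or position-corrected B-score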
Target sequence (O95180 whole entry, looked up): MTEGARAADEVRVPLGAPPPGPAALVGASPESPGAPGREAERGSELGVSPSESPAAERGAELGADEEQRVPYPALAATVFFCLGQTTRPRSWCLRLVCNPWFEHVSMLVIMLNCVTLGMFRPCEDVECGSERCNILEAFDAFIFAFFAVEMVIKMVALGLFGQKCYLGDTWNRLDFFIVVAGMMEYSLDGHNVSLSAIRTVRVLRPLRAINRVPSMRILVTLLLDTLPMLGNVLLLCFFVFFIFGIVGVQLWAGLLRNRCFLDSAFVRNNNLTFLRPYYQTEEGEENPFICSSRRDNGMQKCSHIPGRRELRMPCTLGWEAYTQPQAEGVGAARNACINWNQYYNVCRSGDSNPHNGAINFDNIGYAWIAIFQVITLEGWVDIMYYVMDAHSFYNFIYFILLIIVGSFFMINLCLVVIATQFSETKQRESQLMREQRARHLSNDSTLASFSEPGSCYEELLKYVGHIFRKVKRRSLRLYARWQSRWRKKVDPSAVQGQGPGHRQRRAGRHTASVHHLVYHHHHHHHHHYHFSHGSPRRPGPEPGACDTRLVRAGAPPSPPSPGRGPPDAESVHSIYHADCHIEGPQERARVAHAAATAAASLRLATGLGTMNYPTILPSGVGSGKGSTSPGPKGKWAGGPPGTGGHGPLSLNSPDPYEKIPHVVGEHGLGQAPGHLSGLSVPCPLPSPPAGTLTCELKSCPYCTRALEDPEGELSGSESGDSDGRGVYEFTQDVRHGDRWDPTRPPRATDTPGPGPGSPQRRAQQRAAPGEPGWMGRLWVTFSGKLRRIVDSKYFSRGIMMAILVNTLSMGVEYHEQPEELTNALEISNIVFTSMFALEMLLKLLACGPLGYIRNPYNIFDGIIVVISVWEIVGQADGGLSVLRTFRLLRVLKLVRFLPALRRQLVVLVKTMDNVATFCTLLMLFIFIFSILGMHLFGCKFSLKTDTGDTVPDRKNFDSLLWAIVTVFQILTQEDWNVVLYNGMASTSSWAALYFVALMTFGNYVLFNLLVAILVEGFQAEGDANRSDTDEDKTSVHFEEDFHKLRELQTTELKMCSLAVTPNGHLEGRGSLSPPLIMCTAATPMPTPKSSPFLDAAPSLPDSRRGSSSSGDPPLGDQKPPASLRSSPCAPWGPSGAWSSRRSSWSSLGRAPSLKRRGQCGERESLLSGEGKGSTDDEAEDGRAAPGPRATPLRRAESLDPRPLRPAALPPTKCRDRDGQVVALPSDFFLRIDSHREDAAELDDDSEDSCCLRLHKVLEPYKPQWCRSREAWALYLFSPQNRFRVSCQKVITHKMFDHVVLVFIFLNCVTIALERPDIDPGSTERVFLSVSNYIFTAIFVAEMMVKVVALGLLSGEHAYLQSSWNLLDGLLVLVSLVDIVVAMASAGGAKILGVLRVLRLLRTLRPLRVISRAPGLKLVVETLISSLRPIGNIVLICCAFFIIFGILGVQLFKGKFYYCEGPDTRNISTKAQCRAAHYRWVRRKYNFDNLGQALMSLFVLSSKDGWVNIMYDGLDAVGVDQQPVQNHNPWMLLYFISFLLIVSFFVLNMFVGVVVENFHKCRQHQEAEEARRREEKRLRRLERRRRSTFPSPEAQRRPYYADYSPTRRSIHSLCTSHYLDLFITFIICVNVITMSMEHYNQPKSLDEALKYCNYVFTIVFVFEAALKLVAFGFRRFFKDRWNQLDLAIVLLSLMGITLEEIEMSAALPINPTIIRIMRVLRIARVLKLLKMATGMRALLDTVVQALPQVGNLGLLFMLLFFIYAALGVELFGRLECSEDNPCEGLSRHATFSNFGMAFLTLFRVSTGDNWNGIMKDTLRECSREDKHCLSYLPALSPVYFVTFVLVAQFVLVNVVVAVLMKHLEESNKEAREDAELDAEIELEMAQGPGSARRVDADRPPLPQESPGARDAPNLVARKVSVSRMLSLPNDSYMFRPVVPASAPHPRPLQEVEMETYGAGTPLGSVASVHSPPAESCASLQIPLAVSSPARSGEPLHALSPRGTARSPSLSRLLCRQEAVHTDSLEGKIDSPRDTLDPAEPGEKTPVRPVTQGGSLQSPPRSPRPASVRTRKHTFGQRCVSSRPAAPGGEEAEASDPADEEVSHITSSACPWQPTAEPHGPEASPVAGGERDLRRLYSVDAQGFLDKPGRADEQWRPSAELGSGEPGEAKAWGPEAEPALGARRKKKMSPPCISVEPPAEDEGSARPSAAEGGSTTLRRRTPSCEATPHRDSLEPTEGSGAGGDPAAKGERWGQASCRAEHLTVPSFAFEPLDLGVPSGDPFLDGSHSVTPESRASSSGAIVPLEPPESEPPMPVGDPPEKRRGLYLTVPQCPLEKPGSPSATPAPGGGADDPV
CYP2C9 activ – increases human cytochrome P450 2C9 activity. P11712. recombinant CYP2C9, luciferin-H conversion, luminescence; hits give high values; factor 1 = untreated enzyme, 0 = blocked. activation factor at 5 µM. 1.4% of 96,000 active. AID 1024;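 active = activation factor of 2 or more for CYP2C9 at a 5 µM dose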;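 also: 0 = sulfaphenazole-blocked wells and 1 = vehicle-only wells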
Active calls of the source: *; · = not tested or not shown. Sampled rows, rich in hits. Any-hit rate of the full collection: about 27%.

SMILES | CYP2C19 act | CYP2C19 inhib | CYP2C9 inhib | Cav3 T inh | CYP2C9 activ
COCCn1c(COc2ccc(OC)cc2)nc2ccccc21 | 0.1 | 92.0* | 35.0 | · | 0.7
COC(=O)CCn1nnc(-c2ccc(C)cc2)n1 | 0.5 | 45.6 | 2.2 | 0.0789 | 1
O=C(O)c1ccoc1CN1CCCCC1 | · | · | · | 0.17 | ·
COC(=O)c1ccc(CN(C)S(=O)(=O)c2ccc(C)cc2)o1 | 0.1 | 90.7* | 57.8* | -0.314 | 0.4
CCC(C)Oc1ccccc1C1CC(=O)NC2=C1C(=O)CCC2 (configuration not stated) | 1 | 1.5 | -3.6 | 0.689 | 1
Cc1ccc(C(=O)NCc2ccco2)cc1S(=O)(=O)Nc1cccc(C)c1C | 1.4 | -38.6 | -17.3 | 0.588 | 1.2
O=C(NCCc1c[nH]c2ccccc12)Nc1ccccc1 | 0.1 | 91.2* | -19.9 | -1.72 | 1.2
CC(C)C1Cc2[nH]c(=O)c(C(=O)O)cc2CO1 (configuration not stated) | 1.1 | -14.9 | 20.6 | -0.653 | 0.8
COC(=O)c1c(C)n(-c2ccc(OC)cc2)c2ccc(O)cc12 | 0.2 | 79.2* | 66.7* | · | 0.3
CC(C)Oc1cccc(C(=O)Nc2ccccc2N2CCOCC2)c1 | 0.6 | 37.7 | 58.7* | -1.94 | 0.4
Cc1cc(C)n2c3c(c(C#N)c2n1)CCCC3 | 0.9 | 8.2 | 2.9 | 1.19 | 1
CCn1c(CNc2cccc(Cl)c2)nnc1SCc1ccccc1 | 0.4 | 55.8* | 33.3 | -1.1 | 0.7
Cc1cc(NC(=O)c2ccc(N(C)S(=O)(=O)c3ccccc3)cc2)no1 | 0.7 | 27.2 | 36.9 | -0.72 | 0.6
O=C1/C(=C\Nc2ccc(Cl)cc2)CCN1c1ncccn1 | 0.8 | 20.1 | 44.9 | 0.263 | 0.6
COCC(C)NCc1cccc(C)c1 (configuration not stated) | 0.9 | 14.9 | -9.7 | 0.308 | 1.1
CC1=C(C(=O)Nc2ccccc2)C(c2ccncc2)C(C#N)=C(SCC(=O)Nc2ccccc2)N1 (configuration not stated) | 0.2 | 83.6* | 80.2* | -2.49 | 0.2
C=CCc1c(C)nc(SC)nc1Nc1ccccc1 | · | · | · | -4* | ·
COc1ccc(C(=O)c2c[nH]c(C(=O)NCc3cccs3)c2)cc1 | 1 | 2.3 | 9.6 | · | 0.9
CCC(C)(C)NC(=O)C(c1cccc(OC)c1)N(C(=O)c1ccn[nH]1)c1cccc(OC)c1 (configuration not stated) | 0.3 | 74.3* | 22.9 | -5.09* | 0.8
CCOc1ccc(NC(=O)CSc2n[nH]c(=O)n2-c2ccccc2)cc1 | 0.7 | 25.3 | -36.4 | -0.203 | 1.4
Cc1ccc(NC(=O)CCSc2nnc(-c3ccco3)o2)cc1 | 0.8 | 21.2 | 3.7 | 0.645 | 1
O=C(Cn1c(=O)sc2ccccc21)NCc1ccco1 | 0.3 | 72.5* | -340.4 | 0.491 | 4.4*
Cc1ccc(S(=O)(=O)N2CCOCC2)c(C)c1-n1cnnn1 | 1.1 | -8.6 | -197.6 | 0.475 | 3*
COc1ccc(CNC(=O)CN(Cc2ccccc2)S(=O)(=O)c2ccc(Cl)cc2)cc1 | 0 | 99.5* | 96.1* | -3.51 | 0
COc1ccc(C)cc1NC(=O)CC(O)(C(F)(F)F)C(F)(F)F | 0.4 | 61.5* | 13.6 | -1.6 | 0.9
SMILES | CYP2C19 act | CYP2C19 inhib | CYP2C9 inhib | Cav3 T inh | CYP2C9 activ
Cc1cc(C)cc(OCC(=O)Nc2cccc(C(=O)O)c2)c1 | 1 | -4.2 | 7.7 | 0.506 | 0.9
Cc1ccc(NC2c3ncccc3C(=O)N2C2CCCCC2)cc1C (configuration not stated) | 0.6 | 43.9 | 17.2 | 0.77 | 0.8
COc1cc(C(C[N+](=O)[O-])c2c(-c3ccccc3)cc3ccccn23)cc(OC)c1OC (configuration not stated) | 0.6 | 45.0 | 59.3* | · | 0.4
Cn1cccc1Cc1nnc(SCC(=O)Nc2ccccc2)n1-c1ccc(F)cc1 | 0.7 | 33.5 | 34.1 | -7.74* | 0.7
COc1ccc(C)cc1NC(=O)CCC(=O)Nc1ccc2nc(N3CCN(C)CC3)cc(C)c2c1 | 0.6 | 43.3 | 34.1 | · | 0.7
CC1CCCN(C(=O)C(Cc2ccccc2)n2cccc2)C1 (configuration not stated) | 0.3 | 67.0* | 28.0 | -3 | 0.7
COC(=O)Nc1ccc(S(=O)(=O)N2CCCCC2)cc1 | 0.7 | 31.9 | 37.4 | 1.6 | 0.6
CCCN(Cc1ccccc1)S(=O)(=O)c1ccc(N2C(=O)CCC2=O)cc1 | 0.8 | 24.1 | 42.1 | -0.624 | 0.6
O=C(c1cc2nc(-c3cccs3)cc(C(F)(F)F)n2n1)N1CCCc2ccccc21 | 0.9 | 13.9 | 10.3 | -4.81* | 0.9
CN(CC(=O)NCCN1CCN(c2ccccc2)CC1)S(=O)(=O)c1ccc2c(c1)CCC(=O)N2 | 1 | 3.1 | 9.8 | 0.498 | 0.9
COCCN1C(=O)C(CC(=O)Nc2ccc(C(=O)O)cc2)SC1=Nc1ccccc1 (configuration not stated) | 1.1 | -13.6 | 2.9 | · | 1
Cc1cc(C)nc(SCC(=O)NC2=NN=C(c3ccc(Br)cc3)CS2)n1 | 0.9 | 9.3 | -105.7 | 0.369 | 2.1*
Cc1nc(NC(=O)c2ccccc2)sc1C1(C)CC(c2ccccc2F)=NO1 (configuration not stated) | · | · | · | -1 | ·
O=C(NCCCn1ccnc1)c1cc(-c2ccc(Cl)cc2)nc2ccccc12 | 0.1 | 89.9* | 98.3* | 0.834 | 0
CCc1nnc(NC(=O)C(=O)NCCOC(=O)c2ccccc2Cl)s1 | 0.8 | 18.2 | 16.9 | -0.948 | 0.8
c1ccc(-c2nnc(-c3ccco3)n2-c2ccccc2)cc1 | · | · | · | 0.0413 | ·
CC(C)(Oc1ccc(Cl)cc1)C(=O)OCn1nnc2ccccc2c1=O | 1 | 3.5 | 50.7* | -1 | 0.5
O=C(Cn1nnc(-c2ccccc2NC(=O)c2cccs2)n1)Nc1ccccc1 | 0.8 | 22.8 | 76.4* | 0.0428 | 0.2
CC1Cc2ccccc2N1C(=O)CSc1nnc2sc3ccccc3n12 (configuration not stated) | 0 | 99.9* | 66.7* | 0.727 | 0.3
Cc1cc2nc(C)n3c4ccccc4nc3n2n1 | 1.1 | -13.0 | -12.4 | 0.388 | 1.1
Cc1sc(NC(=O)CN2CCN(c3ccccn3)CC2)c(C#N)c1C | · | · | · | 0.342 | ·
Cc1cc(C)n(-c2nc3ccccc3c(=O)n2OCc2ccc(Cl)cc2)n1 | 0 | 97.6* | 26.5 | · | 0.7
COC(=O)c1cc(Br)c(=O)n(CCc2ccc(O)cc2)c1 | 0.5 | 51.5* | 9.8 | 1.88 | 0.9
CCCc1cc(-c2[nH]ncc2-c2ccc3c(c2)OCCCO3)c(O)cc1OC | 0.1 | 86.4* | 100.3* | -1 | 0
O=C(CC(Nc1ccccc1Cl)C(=O)OCC(=O)c1cccs1)c1ccccc1 (configuration not stated) | 0.3 | 65.4* | 61.9* | -2.22 | 0.4
